Most compounds without a hit are left out; they make up all but 5% or so of the library.
SENP8 block-1: human SENP8 protease inhibitors, primary screen, biochemical, fluorescence, Nedd8 protein substrate, uHTS; Sentrin-specific protease 8 (Homo sapiens), Q96LD8; recombinant SENP8; inhibition, % at 20 µM; actives 0.64% (n = 360,000); in the data active = inhibition mostly above about 40%, no sharp cut-off; inactive = mostly below about 27%
Target sequence (Q96LD8 whole entry, looked up): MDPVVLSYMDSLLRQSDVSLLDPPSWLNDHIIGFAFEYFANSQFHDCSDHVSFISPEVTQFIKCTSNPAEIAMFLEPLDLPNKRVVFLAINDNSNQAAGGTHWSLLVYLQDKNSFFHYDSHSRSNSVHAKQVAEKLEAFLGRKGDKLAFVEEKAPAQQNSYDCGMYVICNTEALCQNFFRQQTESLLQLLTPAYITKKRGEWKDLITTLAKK
SENP7 inh: SENP7 protease inhibitors, primary screen, biochemical, luminescence, uHTS; Sentrin-specific protease 7 (Homo sapiens), Q9BQF6; recombinant SENP7, Z-RLRGG-aminoluciferin luminescence, 40 min; inhibition, % at 5 µM; actives 1.5% (n = 330,000);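 active = inhibition above about 50% at the single test dose, limit read from the data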;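 note: plate controls were DMSO with enzyme for no effect and no enzyme buffer wells for full effect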
SENP8 block-2: SENP8 protease inhibitors, primary screen, biochemical, luminescence. Sentrin-specific protease 8 (Homo sapiens), Q96LD8. purified SENP8, Z-RLRGG-aminoluciferin cleavage. inhibition, % at 10 µM. actives 1.2% (n = 330,000); in the data active = inhibition above about 50%
EBI2 antag: EBI2 receptor antagonists, beta-arrestin recruitment, primary screen, cell-based, luminescence, 7a,25-OHC stimulation, uHTS; inhibition, % at 5 µM; 7a,25-OHC stimulated; AID 651636, 2012; actives 0.81% (n = 360,000); in the data active = inhibition above about 38%;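 note: enzyme fragment complementation signal reports receptor beta-arrestin coupling in cells; 0% = agonist plus DMSO wells and 100% = wells without agonist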
SENP6 block: SENP6 protease inhibitors, primary screen, biochemical, luminescence, uHTS; Recombinant SENP6 catalytic domain, aminoluciferin luminescence; actives 1.8% (n = 330,000); inhibition, % at 10 µM; Sentrin-specific protease 6 (Homo sapiens), Q9GZR1;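 active = inhibition above about 50% at the single tested dose, limit read from the data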;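 note: plate controls were DMSO wells with enzyme for no effect and DMSO wells lacking enzyme for full effect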
AHR activator: AHR activators, primary screen, cell-based, luminescence, luciferase reporter, human. activation, % at 5 µM. AID 2796, 2010. AHR-responsive luciferase reporter cells. actives 2.5% (n = 320,000); in the data active = activation above about 47%;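 note: 0% = vehicle wells and 100% = reference agonist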
SENP8 confirm: SENP8 protease inhibitors, retest, confirmation, biochemical, luminescence, single concentration; actives 40% (n = 6,200); AID 488912, 2010; shares compounds with SENP7 inh; Recombinant SENP8, Z-RLRGG-aminoluciferin luminescence, 60 min; inhibition, % at 12.5 µM;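 active = mean inhibition across replicates above about 50%, limit read from the data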
SENP6 confirm: SENP6 protease inhibitors, confirmation, biochemical, luminescence, single concentration; shares compounds with SENP7 inh; recombinant SENP6, Z-RLRGG-aminoluciferin luminescence; inhibition, % at 12.5 µM; actives 58% (n = 6,200)
SENP7 conf: SENP7 protease inhibitors, retest, confirmation, biochemical, luminescence, single concentration | recombinant SENP7, Z-RLRGG-aminoluciferin luminescence, 40 min | inhibition, % at 12.5 µM | shares compounds with SENP7 inh | actives 69% (n = 6,200)
Casp3 SENP sel: caspase-3 protease inhibitors, confirmation, selectivity assay for SENP inhibitor project, biochemical, single concentration | purified caspase-3, Z-DEVD-aminoluciferin luminescence, 60 min | AID 488918, 2010 | inhibition, % at 12.5 µM | shares compounds with SENP7 inh | actives 60% (n = 6,200);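 active = mean inhibition above about 50%, limit read from the data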;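 note: plate controls were enzyme with DMSO for no effect and wells without caspase-3 for full effect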
Target sequence (P42574 28-227 limits assumed): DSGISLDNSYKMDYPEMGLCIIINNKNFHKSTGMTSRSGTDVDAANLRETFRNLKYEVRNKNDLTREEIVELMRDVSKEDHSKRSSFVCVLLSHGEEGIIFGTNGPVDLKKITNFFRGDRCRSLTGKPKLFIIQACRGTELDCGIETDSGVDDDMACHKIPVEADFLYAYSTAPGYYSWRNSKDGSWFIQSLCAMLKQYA
Luc interf: luminescence interference (SENP counter-screen); shares compounds with SENP7 inh; Pre-incubated SENP8/Z-RLRGG-aminoluciferin, luciferase luminescence interference; inhibition, % at 12.5 µM; actives 39% (n = 6,200);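 active = mean inhibition above about 50% when retested at one dose, limit read from the data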;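 note: plate controls were DMSO wells with completed reaction for no effect and substrate without enzyme for full effect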
Starred values were filed as active, the others as inactive; . = not tested or not shown.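 Rule for the calls, unless noted: active = mean inhibition above about 50% in the one-dose retest (limit read from the data); inactive = the rest.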

SMILES | SENP8 block-1 | SENP7 inh | SENP8 block-2 | EBI2 antag | SENP6 block | AHR activator | SENP8 confirm | SENP6 confirm | SENP7 conf | Casp3 SENP sel | Luc interf
Cn1nnnc1SCC(=O)C(C)(C)C | 25 | -3 | 3 | -1 | -14 | 0 | . | . | . | . | .
Cc1c(C(=O)N2CCOCC2)sc(NC(=O)c2ccccc2F)c1C#N | -6 | -5 | -14 | -10 | -9 | 4 | . | . | . | . | .
O=C(Nc1cccc2ccccc12)c1csc(COCCO)n1 | 5 | . | . | -32 | . | . | . | . | . | . | .
Cc1cc(-c2sccc2Br)nc(-n2cccc2)n1 | -313 | . | . | 5 | . | . | . | . | . | . | .
Cn1nnc(-c2ccc(OCc3ccccc3F)cc2)n1 | 8 | 98* | 91* | -5 | 97* | -8 | 11 | 94* | 101* | 79* | 22
Cc1ccc2c(c1)sc1nc(=O)n(-c3ccc(Cl)cc3)c(=O)n12 | 6 | 3 | -6 | -2 | 0 | 15 | . | . | . | . | .
Cc1ccc2[nH]c(O)c(N=NC(N)=S)c2c1 | 22 | -3 | -4 | -1 | -2 | -3 | . | . | . | . | .
Cc1ccc(C(=O)O/N=C(\N)c2ccccn2)c(Cl)c1 | 8 | 99* | 96* | -12 | 96* | -2 | 98* | 99* | 102* | 98* | 98*
O=C(Nc1ccc2c(c1)OCCO2)c1cnc2ccccn2c1=O | 12 | 6 | 29 | 0 | 57* | -3 | 11 | -1 | 10 | 39 | 6
CC(C)NC(=O)c1ccc2c3n(nc2c1)-c1ccccc1CO3 | -112 | 78* | 78* | -9 | 77* | -11 | 88* | 87* | 98* | 94* | 81*
CCn1c(Cc2ccccc2)nnc1SC(C)C(=O)NC1CC1 (configuration not stated) | -2 | 3 | 91* | 3 | 3 | 0 | -4 | -4 | -6 | -2 | -15
CN(C)c1ccc(NC(=O)Nc2cccc(Cl)c2)cc1 | 17 | 88* | 80* | 9 | 89* | 20 | 76* | 85* | 99* | 82* | 66*
Cc1cc(C(=O)OCC(=O)NCc2ccc(Cl)cc2)c(C)o1 | 14 | -3 | -10 | 0 | -19 | -1 | . | . | . | . | .
Cc1cccc(C(=O)Oc2ccc(/C=N/O)cc2)c1 | 5 | 3 | 69* | -3 | 76* | 2 | 77* | 73* | 89* | 74* | 73*
Cn1cccc1C(=O)C(=O)Nc1ccc(Cl)cc1 | 23 | 95* | 86* | 4 | 90* | -4 | 93* | 93* | 100* | 90* | 57*
COc1ccc(/C=C/C(=O)Nc2ccccc2C(F)(F)F)cc1OC | -335 | -1 | 4 | 1 | -4 | 0 | . | . | . | . | .
CC1=CC(=O)c2ccccc2C1=O | -251 | 3 | 16 | -10 | 1 | 22 | . | . | . | . | .
